From PubChem BioAssay (NCI) come the findings set out here.

Compounds without any hit were thinned out: in the full panel of roughly 83,000, 20% have a hit.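 Values shown are percent growth following 48 h exposure of cells in 96-well plates to a single concentration of compound; below 10 was considered active.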 A number with no mark means an inactive call. The source made the active and inactive calls.

Among the test systems are NCI-H23 lung; NCI-H226 lung; NCI-H322M lung; HOP-62 NSCLC; NCI-H460 lung; HOP-92 NSCLC; NCI-H522 lung; A549/ATCC NSCLC; 786-0 renal.
Assay in all cases: NCI-60 one-dose screen, 48 h (100 = growth as untreated, 0 = no growth, -100 = all killed)
Holding throughout (conditions): 10 µM unless noted

Regarding `COc1cccc(CCC2CCCN(c3cc(C)nc(N)n3)C2)c1` (stereo unspecified), the growth is 22.1% in the assay on NCI-H23 lung; 55.9% in the assay on NCI-H226 lung; 40% in the assay with NCI-H322M lung; 59.4% in the assay on HOP-62 NSCLC; 14.3% with NCI-H460 lung; 23% with HOP-92 NSCLC. In addition, the growth with NCI-H522 lung is 2.3% (active); in the assay with A549/ATCC NSCLC, 29.1%; in the assay on 786-0 renal it was 19%.

Turning to `C[C@@H]1C(=O)N(C[C@H](Cc2ccccc2)N(Cc2ccccc2)Cc2ccccc2)[C@]1(Cc1ccccc1)C(=O)OC(C)(C)C`, the growth in the assay on NCI-H23 lung is 42%; with NCI-H226 lung it was 47.8%; in the assay with NCI-H322M lung it was 87.9%; in the assay on HOP-62 NSCLC, 81.6%; with NCI-H460 lung, 54%; in the assay with HOP-92 NSCLC it was 46.3%. Besides, the growth is 50.9% in the assay with NCI-H522 lung, 60% with A549/ATCC NSCLC and 72.6% in the assay on 786-0 renal.

Consider `O=C(CC12CC3CC(CC(C3)C1)C2)NCCOCCOCCOCCNC(=O)c1cc2c(o1)C(=O)c1ccccc1C2=O`, for which the growth with NCI-H23 lung is -47.6% (active); in the assay with NCI-H226 lung, -73.6% (active); in the assay with NCI-H322M lung, -78.7% (active); in the assay with HOP-62 NSCLC, -49.7% (active); with NCI-H460 lung, -71.5% (active); with HOP-92 NSCLC, 27.6%. In addition, the growth with NCI-H522 lung was -45.6% (active); in the assay with A549/ATCC NSCLC it was -41.2% (active); in the assay with 786-0 renal, -5.36% (active).

With `CCCNCC(=O)Nc1ccc(C(=O)OC(C)(C)CC)cc1`, the growth was 102% in the assay on NCI-H23 lung; 95% in the assay with NCI-H226 lung; 97% with NCI-H322M lung; 99.7% in the assay on HOP-62 NSCLC; 104% in the assay on NCI-H460 lung; 74.4% in the assay on HOP-92 NSCLC. The growth was 66.6% in the assay with NCI-H522 lung, 97.1% in the assay on A549/ATCC NSCLC and 90.8% in the assay with 786-0 renal.

Turning to `CCOc1cc(C2C(Cl)C(=O)N2n2cnnc2)ccc1O` (stereo unspecified), the growth with NCI-H23 lung was 97.2%; in the assay with NCI-H226 lung it was 106%; in the assay on NCI-H322M lung, 97%; with HOP-62 NSCLC, 74%; in the assay with NCI-H460 lung it was 104%; with HOP-92 NSCLC, 91.9%. Moreover, the growth in the assay with NCI-H522 lung is 86.2%; with A549/ATCC NSCLC, 90.5%; in the assay with 786-0 renal, 92.7%.

For the molecule `CCOC(=O)c1c2c(c(C)n1C)-c1nn(Cc3ccc(OC)cc3)cc1CC2`, the growth is 83.2% in the assay on NCI-H23 lung; 94.5% in the assay with NCI-H226 lung; 190% in the assay with NCI-H322M lung; 132% with HOP-62 NSCLC; 111% in the assay with NCI-H460 lung; -0.787% (active) in the assay with HOP-92 NSCLC. Further, the growth in the assay with NCI-H522 lung is 90.7%; in the assay on A549/ATCC NSCLC, 91.9%; with 786-0 renal it was 74.7%.

Take `N#Cc1c(-c2ccccc2)nc(SCC2CO2)nc1N1CCOCC1` (stereo unspecified): the growth was 71.4% in the assay on NCI-H23 lung; 75% in the assay on NCI-H226 lung; 65.8% in the assay on NCI-H322M lung; 54.3% with HOP-62 NSCLC; 67.6% in the assay on NCI-H460 lung; 18.3% with HOP-92 NSCLC. For the same molecule, the growth is 57.9% with NCI-H522 lung, 83.8% in the assay on A549/ATCC NSCLC and 65.5% in the assay on 786-0 renal.

For `N#Cc1c(N)n2c(nc1=Nc1ccc([N+](=O)[O-])cc1)sc1cc(Cl)ccc12`, the growth was 79% with NCI-H23 lung; 88.4% in the assay with NCI-H226 lung; 96% with NCI-H322M lung; 102% in the assay with HOP-62 NSCLC; 86.9% in the assay on NCI-H460 lung; 57.6% with HOP-92 NSCLC. Also, the growth with NCI-H522 lung was 77%; in the assay on A549/ATCC NSCLC, 106%; in the assay with 786-0 renal it was 109%.

`CCN(CC)CCCNC(=O)c1ccc(N)cc1O`: the growth was 95.5% in the assay on NCI-H23 lung; 87.9% in the assay on NCI-H226 lung; 90.4% in the assay on NCI-H322M lung; 95.6% in the assay on HOP-62 NSCLC; 108% in the assay with NCI-H460 lung; 89.6% in the assay on HOP-92 NSCLC. Also, the values for the growth in the assay with NCI-H522 lung, in the assay on A549/ATCC NSCLC and with 786-0 renal were 96.6%, 103% and 105%, respectively.

With `CC(=O)OCCc1ccccc1`, the growth was 86.9% with NCI-H23 lung; 108% with NCI-H226 lung; 103% in the assay with NCI-H322M lung; 78.1% with HOP-62 NSCLC; 110% in the assay on NCI-H460 lung; 85.7% in the assay on HOP-92 NSCLC. In addition, the values for the growth in the assay with NCI-H522 lung, with A549/ATCC NSCLC and in the assay with 786-0 renal were 84.7%, 107% and 91.8%, respectively.

Consider `C=C1c2c(C)nn(-c3ccc(O)cc3)c2N(C)C23C[C@@H]1C1(C)c4c(C)nn(-c5ccc(O)cc5)c4N(C)C(C)(C[C@H]12)C3` (stereo partly specified), for which the growth is 50.4% in the assay on NCI-H23 lung; 11.8% with NCI-H226 lung; 59.4% in the assay on NCI-H322M lung; 37% in the assay on HOP-62 NSCLC; 20.1% with NCI-H460 lung; 7.18% (active) in the assay on HOP-92 NSCLC. Further, the growth was 20.7% with NCI-H522 lung, 31.3% with A549/ATCC NSCLC and 34.3% with 786-0 renal.

Regarding `CCCCN1CCN(c2ccc3nc(-c4ccc5nc(-c6cc(OC)c(OC)c(OC)c6)[nH]c5c4)[nH]c3c2)CC1`, the growth in the assay with NCI-H23 lung was 82.9%; in the assay on NCI-H226 lung, 77.6%; with NCI-H322M lung, 86.4%; in the assay on HOP-62 NSCLC, 61.4%; in the assay with NCI-H460 lung it was 83%; with HOP-92 NSCLC it was 49.9%. In addition, the growth in the assay with NCI-H522 lung was 52.8%; in the assay on A549/ATCC NSCLC it was 105%; in the assay on 786-0 renal, 50.6%.

Consider `O=S(=O)(NCCNc1cc(-c2c(-c3cccc(O)c3)nc3sccn23)ccn1)c1ccc(Br)cc1`, for which the growth is 76.2% with NCI-H23 lung; 62.3% in the assay on NCI-H226 lung; 81.1% in the assay with NCI-H322M lung; 102% in the assay with HOP-62 NSCLC; 54.1% with NCI-H460 lung; 74.9% in the assay on HOP-92 NSCLC. Besides, the values for the growth in the assay on NCI-H522 lung, in the assay with A549/ATCC NSCLC and with 786-0 renal were 66.1%, 50.1% and 52.7%, respectively.

As to `OC(c1cccc(OCc2ccccc2)c1)c1nnc(-c2ccccc2)o1` (stereo unspecified), the growth in the assay on NCI-H23 lung was 83%; in the assay with NCI-H226 lung, 66.9%; in the assay with NCI-H322M lung it was 120%; with HOP-62 NSCLC it was 107%; in the assay with NCI-H460 lung, 96%; with HOP-92 NSCLC, 80.9%. Moreover, the growth in the assay on NCI-H522 lung was 79.2%; in the assay on A549/ATCC NSCLC it was 95.1%; with 786-0 renal it was 100%.
